Experimental data as given in the supplement of paper PMC6411743.
± gives the standard deviation of the averaged measurements. Targets with the largest changes are over-represented here; the source holds about 6,500 in all.

Compound: Nc1ncnc2c1ncn2[C@@H]1O[C@H](COP(=O)(O)OP(=O)(O)OP(=O)(O)O)[C@@H](O)[C@H]1O [adenosine triphosphate]
Assay: NP40-soluble protein abundance relative to vehicle (solubility fold change) (ratio); higher = more soluble protein in presence of ATP
In short: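 Eight concentrations, 0.1 to 10 mM, were tested on Jurkat crude lysate for 10 min at room temperature and then 3 min at 37 °C, in three independent experiments. The lysate was solubilised with 0.8% NP40 and benzonase, ultracentrifuged, and the supernatant TMT-labelled for LC-MS/MS. Each value is the fold change against the detergent-processed vehicle in its own replicate, from vsn-normalised intensities.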

UniProt Q9Y5P4, sequence (Q9Y5P4 whole entry): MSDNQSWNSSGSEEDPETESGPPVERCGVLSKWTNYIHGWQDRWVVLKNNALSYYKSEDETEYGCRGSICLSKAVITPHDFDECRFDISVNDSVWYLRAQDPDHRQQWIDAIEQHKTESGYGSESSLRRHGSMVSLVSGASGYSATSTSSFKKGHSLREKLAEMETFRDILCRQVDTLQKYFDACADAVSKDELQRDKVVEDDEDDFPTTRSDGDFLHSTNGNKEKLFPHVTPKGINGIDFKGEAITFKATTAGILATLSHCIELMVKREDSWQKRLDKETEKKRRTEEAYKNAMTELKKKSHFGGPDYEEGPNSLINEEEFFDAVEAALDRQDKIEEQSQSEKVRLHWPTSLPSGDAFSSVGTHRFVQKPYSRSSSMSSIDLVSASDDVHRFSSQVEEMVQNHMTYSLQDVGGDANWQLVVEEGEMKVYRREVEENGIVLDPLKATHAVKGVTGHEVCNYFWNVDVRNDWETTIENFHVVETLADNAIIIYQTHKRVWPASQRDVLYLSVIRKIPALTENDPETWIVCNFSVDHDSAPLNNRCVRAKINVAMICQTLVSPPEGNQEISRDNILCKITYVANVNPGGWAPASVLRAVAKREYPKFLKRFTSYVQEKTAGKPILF
UniProt Q9ULX3, sequence (Q9ULX3 whole entry): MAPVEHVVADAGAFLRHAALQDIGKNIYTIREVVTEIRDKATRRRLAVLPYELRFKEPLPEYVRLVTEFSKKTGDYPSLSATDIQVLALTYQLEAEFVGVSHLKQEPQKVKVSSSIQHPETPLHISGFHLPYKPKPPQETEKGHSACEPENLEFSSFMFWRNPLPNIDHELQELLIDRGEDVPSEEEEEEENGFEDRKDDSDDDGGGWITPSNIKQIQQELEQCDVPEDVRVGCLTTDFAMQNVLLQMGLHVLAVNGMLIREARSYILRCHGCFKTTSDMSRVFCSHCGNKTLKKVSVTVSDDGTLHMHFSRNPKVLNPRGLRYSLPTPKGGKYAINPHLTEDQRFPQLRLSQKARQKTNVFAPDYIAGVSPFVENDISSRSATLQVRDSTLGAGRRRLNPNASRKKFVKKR
UniProt Q9Y570, sequence (Q9Y570 whole entry): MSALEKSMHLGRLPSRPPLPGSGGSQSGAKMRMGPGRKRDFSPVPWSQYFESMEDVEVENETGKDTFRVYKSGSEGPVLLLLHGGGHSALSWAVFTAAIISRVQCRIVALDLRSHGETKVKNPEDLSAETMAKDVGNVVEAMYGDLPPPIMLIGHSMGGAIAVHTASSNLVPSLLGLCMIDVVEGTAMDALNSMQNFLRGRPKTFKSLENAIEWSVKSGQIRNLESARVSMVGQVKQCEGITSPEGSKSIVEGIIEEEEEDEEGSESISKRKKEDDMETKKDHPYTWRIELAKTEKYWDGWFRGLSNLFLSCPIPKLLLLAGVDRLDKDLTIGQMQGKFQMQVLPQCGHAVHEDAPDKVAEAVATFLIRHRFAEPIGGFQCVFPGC
UniProt Q9Y3I0, sequence (Q9Y3I0 whole entry): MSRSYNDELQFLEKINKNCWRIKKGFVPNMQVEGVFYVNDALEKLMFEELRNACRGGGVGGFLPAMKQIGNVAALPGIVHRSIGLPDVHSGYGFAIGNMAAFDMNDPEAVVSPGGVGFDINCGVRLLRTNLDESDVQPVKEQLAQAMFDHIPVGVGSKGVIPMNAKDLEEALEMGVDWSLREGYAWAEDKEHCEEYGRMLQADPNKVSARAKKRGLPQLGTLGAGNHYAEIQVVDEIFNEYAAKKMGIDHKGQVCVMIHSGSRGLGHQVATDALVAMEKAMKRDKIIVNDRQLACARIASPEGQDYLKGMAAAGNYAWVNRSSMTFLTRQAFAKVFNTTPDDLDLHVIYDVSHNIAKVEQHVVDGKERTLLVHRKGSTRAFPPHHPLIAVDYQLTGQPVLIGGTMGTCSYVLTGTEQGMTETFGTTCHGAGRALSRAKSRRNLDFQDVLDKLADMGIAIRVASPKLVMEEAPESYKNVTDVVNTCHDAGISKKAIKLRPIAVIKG
UniProt Q9UPN7, sequence (Q9UPN7 whole entry): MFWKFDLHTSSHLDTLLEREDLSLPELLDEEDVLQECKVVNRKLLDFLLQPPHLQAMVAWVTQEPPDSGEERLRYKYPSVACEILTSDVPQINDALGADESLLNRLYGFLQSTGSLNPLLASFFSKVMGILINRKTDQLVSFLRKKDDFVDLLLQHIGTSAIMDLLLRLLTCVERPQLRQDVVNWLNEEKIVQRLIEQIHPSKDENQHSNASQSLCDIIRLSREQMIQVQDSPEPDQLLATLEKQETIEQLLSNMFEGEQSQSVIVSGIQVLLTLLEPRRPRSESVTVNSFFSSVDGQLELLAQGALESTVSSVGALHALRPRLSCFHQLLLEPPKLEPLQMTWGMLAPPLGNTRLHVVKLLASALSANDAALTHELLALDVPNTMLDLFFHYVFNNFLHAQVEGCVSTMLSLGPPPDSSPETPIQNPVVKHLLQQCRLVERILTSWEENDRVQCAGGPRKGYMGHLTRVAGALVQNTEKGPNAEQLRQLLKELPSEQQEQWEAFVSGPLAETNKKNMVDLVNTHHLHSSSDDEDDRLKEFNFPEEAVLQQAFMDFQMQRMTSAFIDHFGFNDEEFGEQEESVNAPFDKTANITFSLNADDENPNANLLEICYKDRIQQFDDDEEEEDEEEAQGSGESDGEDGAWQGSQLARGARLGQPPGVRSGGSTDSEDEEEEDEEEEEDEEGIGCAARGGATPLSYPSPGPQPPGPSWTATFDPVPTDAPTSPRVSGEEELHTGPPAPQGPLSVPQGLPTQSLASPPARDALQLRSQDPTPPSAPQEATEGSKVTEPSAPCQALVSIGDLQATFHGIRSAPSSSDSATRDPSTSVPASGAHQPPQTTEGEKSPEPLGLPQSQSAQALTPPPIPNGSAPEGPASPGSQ
UniProt Q9UIV1, sequence (Q9UIV1 whole entry): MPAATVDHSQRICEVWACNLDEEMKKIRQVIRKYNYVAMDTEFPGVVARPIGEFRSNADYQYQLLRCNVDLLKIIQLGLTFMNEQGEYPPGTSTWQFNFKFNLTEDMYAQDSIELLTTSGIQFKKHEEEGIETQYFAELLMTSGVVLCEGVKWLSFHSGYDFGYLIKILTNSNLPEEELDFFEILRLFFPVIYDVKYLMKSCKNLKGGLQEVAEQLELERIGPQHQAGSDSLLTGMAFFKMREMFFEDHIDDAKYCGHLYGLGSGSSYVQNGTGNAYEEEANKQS
UniProt Q9Y303, sequence (Q9Y303 whole entry): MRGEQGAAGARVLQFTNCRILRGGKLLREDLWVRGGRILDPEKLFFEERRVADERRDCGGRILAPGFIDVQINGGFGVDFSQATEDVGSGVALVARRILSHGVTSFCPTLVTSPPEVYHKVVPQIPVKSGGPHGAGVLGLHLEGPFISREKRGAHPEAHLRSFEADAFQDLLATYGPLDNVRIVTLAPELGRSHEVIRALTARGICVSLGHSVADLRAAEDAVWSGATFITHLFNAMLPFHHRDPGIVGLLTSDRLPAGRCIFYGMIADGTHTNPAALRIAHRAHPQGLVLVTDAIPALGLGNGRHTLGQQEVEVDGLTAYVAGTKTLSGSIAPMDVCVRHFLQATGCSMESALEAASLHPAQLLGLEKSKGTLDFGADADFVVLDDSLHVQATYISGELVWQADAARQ
UniProt Q9UNF0, sequence (Q9UNF0 whole entry): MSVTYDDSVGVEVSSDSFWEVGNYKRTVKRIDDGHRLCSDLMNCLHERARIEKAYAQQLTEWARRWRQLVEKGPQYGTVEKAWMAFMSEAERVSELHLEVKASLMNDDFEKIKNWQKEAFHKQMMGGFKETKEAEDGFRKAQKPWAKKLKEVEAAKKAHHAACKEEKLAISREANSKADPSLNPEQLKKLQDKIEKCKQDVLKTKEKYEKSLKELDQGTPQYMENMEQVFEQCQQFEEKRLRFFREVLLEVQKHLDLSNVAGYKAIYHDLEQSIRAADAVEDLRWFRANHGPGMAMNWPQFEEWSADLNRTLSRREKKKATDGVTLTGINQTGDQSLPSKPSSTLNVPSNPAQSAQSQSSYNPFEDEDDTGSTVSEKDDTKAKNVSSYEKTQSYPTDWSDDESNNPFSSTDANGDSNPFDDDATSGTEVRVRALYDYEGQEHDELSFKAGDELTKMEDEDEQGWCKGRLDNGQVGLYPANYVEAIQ
UniProt Q9UNX4, sequence (Q9UNX4 whole entry): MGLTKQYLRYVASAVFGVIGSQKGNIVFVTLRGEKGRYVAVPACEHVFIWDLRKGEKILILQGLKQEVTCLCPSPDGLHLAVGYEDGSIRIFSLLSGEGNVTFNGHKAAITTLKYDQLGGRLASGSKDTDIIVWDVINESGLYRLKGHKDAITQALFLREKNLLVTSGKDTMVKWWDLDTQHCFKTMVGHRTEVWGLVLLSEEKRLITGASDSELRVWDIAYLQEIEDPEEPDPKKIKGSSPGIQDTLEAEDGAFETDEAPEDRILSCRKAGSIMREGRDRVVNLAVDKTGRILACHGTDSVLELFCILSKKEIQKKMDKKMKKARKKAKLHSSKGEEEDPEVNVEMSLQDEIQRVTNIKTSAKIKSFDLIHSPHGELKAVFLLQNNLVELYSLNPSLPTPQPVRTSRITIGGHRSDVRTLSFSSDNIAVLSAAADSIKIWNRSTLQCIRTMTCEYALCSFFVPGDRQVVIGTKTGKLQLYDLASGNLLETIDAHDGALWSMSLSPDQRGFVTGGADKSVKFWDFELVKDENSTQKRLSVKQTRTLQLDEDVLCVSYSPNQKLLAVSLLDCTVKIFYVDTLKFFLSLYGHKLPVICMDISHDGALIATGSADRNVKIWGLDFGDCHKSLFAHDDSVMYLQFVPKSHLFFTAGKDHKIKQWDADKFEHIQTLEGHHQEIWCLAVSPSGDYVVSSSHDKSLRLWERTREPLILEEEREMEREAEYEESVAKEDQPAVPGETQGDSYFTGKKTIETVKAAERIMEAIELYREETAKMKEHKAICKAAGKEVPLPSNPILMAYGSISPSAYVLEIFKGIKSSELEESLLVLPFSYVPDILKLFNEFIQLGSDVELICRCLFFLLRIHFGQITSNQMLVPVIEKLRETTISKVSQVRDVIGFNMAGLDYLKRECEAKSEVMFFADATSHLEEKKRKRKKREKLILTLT

Target	NP40-soluble protein abundance (concentration: 1mM)	NP40-soluble protein abundance (concentration: 2mM)	NP40-soluble protein abundance (concentration: 4mM)	NP40-soluble protein abundance (concentration: 6mM)	NP40-soluble protein abundance (concentration: 8mM)	NP40-soluble protein abundance (concentration: 10mM)
NOB1 (UniProt Q9ULX3)	1.07 ± 0.023	1.06 ± 0.086	1.03 ± 0.077	1.07 ± 0.13	1.08 ± 0.054	1.05 ± 0.065
CNOT7 (UniProt Q9UIV1)	1.23 ± 0.044	1.22 ± 0.06	1.29 ± 0.038	1.25 ± 0.037	1.3 ± 0.061	1.26 ± 0.076
NOP58 (UniProt Q9Y2X3)	1.08 ± 0.062	1.1 ± 0.054	1.2 ± 0.054	1.35 ± 0.079	1.51 ± 0.042	1.71 ± 0.13
UniProt Q9Y5T5-2	1.08 ± 0.067	1.11 ± 0.032	1.19 ± 0.014	1.33 ± 0.045	1.351 ± 0.012	1.41 ± 0.028
UniProt Q9Y5P4|Q9Y5P4-2|Q9Y5P4-3	0.9555 ± 0.0053	0.974 ± 0.025	0.948 ± 0.011	0.949 ± 0.024	0.93 ± 0.011	0.954 ± 0.026
UniProt Q9UPN4-2|Q9UPN4-3|I3L2J8|Q9UPN4	1.15 ± 0.14	1.18 ± 0.14	1.35 ± 0.12	1.45 ± 0.21	1.47 ± 0.26	1.7 ± 0.26
LUC7L2 (UniProt Q9Y383)	1.84 ± 0.14	1.95 ± 0.034	2.05 ± 0.038	2.21 ± 0.066	2.12 ± 0.087	2.11 ± 0.095
WDR3 (UniProt Q9UNX4)	1.28 ± 0.11	1.46 ± 0.1	1.82 ± 0.17	1.97 ± 0.2	2.23 ± 0.2	2.34 ± 0.13
UniProt Q9UNF0|Q9UNF0-2	0.963 ± 0.04	0.952 ± 0.024	0.927 ± 0.011	0.954 ± 0.023	0.895 ± 0.019	0.9 ± 0.049
PPME1 (UniProt Q9Y570)	0.951 ± 0.039	0.972 ± 0.056	0.956 ± 0.037	0.933 ± 0.085	0.941 ± 0.023	0.953 ± 0.058
POFUT2 (UniProt Q9Y2G5)	1 ± 0.037	1.04 ± 0.019	1.01 ± 0.012	1.02 ± 0.04	0.955 ± 0.029	0.975 ± 0.017
UniProt Q9UPN7	0.945 ± 0.014	0.941 ± 0.046	0.941 ± 0.029	0.917 ± 0.041	0.924 ± 0.018	0.93 ± 0.037
UniProt Q9UP95|Q9UP95-5|Q9UP95-6	0.956 ± 0.1	0.979 ± 0.12	0.964 ± 0.11	1.03 ± 0.058	0.909 ± 0.099	0.989 ± 0.035
UniProt Q9Y639|Q9Y639-1|Q9Y639-3|Q9Y639-5	0.919 ± 0.11	0.888 ± 0.06	0.938 ± 0.1	0.926 ± 0.084	0.896 ± 0.061	0.851 ± 0.11
UniProt Q9Y303|Q9Y303-2|Q9Y303-3	0.995 ± 0.056	1.03 ± 0.069	1.03 ± 0.083	0.973 ± 0.12	1.02 ± 0.086	0.995 ± 0.063
MRPS2 (UniProt Q9Y399)	1.11 ± 0.13	0.951 ± 0.12	0.932 ± 0.071	0.917 ± 0.17	0.944 ± 0.12	0.884 ± 0.088
UniProt Q9Y3I0	0.997 ± 0.038	0.974 ± 0.025	0.979 ± 0.043	1.04 ± 0.04	1.02 ± 0.048	1.02 ± 0.048
UniProt Q9ULI0|Q9ULI0-2	1.69 ± 0.34	1.83 ± 0.46	1.86 ± 0.57	1.86 ± 0.44	1.75 ± 0.44	1.72 ± 0.48
